Among the data in PubChem BioAssay (NCI) are growth inhibition values, retold here.

Structures are written as SMILES. The panel holds about 79,000 compounds, 15% with a hit somewhere; the sample as a whole holds those more often. Activity calls are given as the source filed them. No stated cut-off is given here; in the data, active means growth inhibition above about 70%; inactive means the rest.

One assay is described as follows: NCI Yeast Anticancer Drug Screen. Data for the sgs1 mgt1 strain (AID 161).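 Further: 0% = growth of cultures given vehicle only.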 The following applies: S. cerevisiae sgs1 mgt1 strain, at 5.0 µM (retest, dose inferred, filed as 0.5), hits give high values. The gist of the method: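 Genetically altered yeast, compound exposure, growth inhibition relative to vehicle.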
For `CCCCN(CCC(=O)O)c1ccc(/C=C\c2ccnc3ccccc23)cc1`, the growth inhibition was 21% (inactive).
As to `CC1CC(N)=NC1C(=O)NCCC#N` (stereo not drawn), the growth inhibition is 38% (inactive).
`O=C(CC1(O)CCCCC1)OC1CCCC1`: the growth inhibition was 1% (inactive).
With `CN(C)c1nc(-c2ccccc2)cc(-c2ccc(O)cc2)n1`, the growth inhibition was 22% (inactive).
Still for that read-out and setting: as for `Oc1cc(C(c2ccccc2)c2ccccc2)c2ccccc2c1O`, the figure is 20% (inactive); as for `C(=P(c1ccccc1)(c1ccccc1)c1ccccc1)[P+](c1ccccc1)(c1ccccc1)c1ccccc1`, 99% (active).
Still for that read-out and setting: the same measure for `COC(=O)c1ccc(CCc2cc(O)ccc2O)cc1`: 70% (active); for `CCCCCCCCCCN`: 7% (inactive); for `CC[N-]c1nncs1.CC[N-]c1nncs1.CC[N-]c1nncs1.CC[N-]c1nncs1.[Cl][Rh][Cl]`: 11% (inactive).
On the same count and under the same terms, the same measure for `CC(C)C1=CC23CCC4C(C)(C(=O)O)CCCC4(C)C2CC1CC3C#N` (stereo not drawn): 12% (inactive); for `COc1ccc(/C(Cl)=C(\C=O)c2ccc(Cl)cc2)cc1`: -17% (inactive).
Regarding `CCOC(=O)Cc1csc(/N=C\c2c(O)c3ccccc3oc2=O)n1`, the growth inhibition is 22% (inactive).
On to `Cc1cccc(/C=N/NC(=S)Nc2ccccc2)n1`, for which the growth inhibition was -42% (inactive).
Same read-out and setting: the same measure for `Nc1nn2c(C(Br)Br)cc(C(Br)Br)nc2c1[N+](=O)[O-]`: 100% (active); for `c1ccc2nc3ccccc3nc2c1`: -5% (inactive); for `O=c1ccc2nc3ccccc3ccc-2c1`: -61% (inactive).
Still for that read-out and setting: the same measure for `C=CCOCC(C)OC(=O)C(C)C` (stereo not drawn): -63% (inactive); for `CCCCCCOC(=O)CCC(=O)OCCCCCC`: -1% (inactive); for `CC(=O)C(C(C)=O)C1C=CC=CC=C1`: -59% (inactive).
For `CCCOC(=O)CCCC(=O)N(CC)CC`, the growth inhibition is 0% (inactive).
Take `CCOC(=O)C(=O)CC1=Nc2ccccc2SC(c2cccc(C)c2)C1` (stereo not drawn): the growth inhibition is 7% (inactive).
On the same count and under the same terms, as for `COc1cc2c(c(-c3cn(C)c4ccccc34)c1OC)OCO2`, the figure is 4% (inactive).
As to `COC(=O)c1c(C)cccc1C1CN=NC12Cc1ccc(C)c(C)c1C2=O` (stereo not drawn), the growth inhibition was 13% (inactive).
`CCCCCCCCCCC(=O)CC(=O)c1c(O)cccc1O`: the growth inhibition was 10% (inactive).
The same measure, in the same setting: as for `CCCCCCNC(=S)N/N=C(\C)c1ccccn1`, the figure is 63% (inactive); as for `Oc1ccc(N=Nc2ccc(Cl)cc2)cc1O`, 8% (inactive).
Same read-out and setting: as for `CCO/C=C1\N=C(C(O)(c2ccc(Cl)cc2)c2ccc(Cl)cc2)OC1=O`, the figure is -2% (inactive); as for `Clc1ccc(CN2COc3c(ccc4cccnc34)C2)cc1`, -1% (inactive).
For the compound `Cc1nc(C(N)=S)sc1/C(CC(=O)C(=O)Nc1cccc2ccc(O)cc12)=N\NC(=O)c1ccncc1`, the growth inhibition was 9% (inactive).
The same measure, in the same setting: as for `Nc1ncc(C(=O)c2ccccc2)cc1[N+](=O)[O-]`, the figure is -61% (inactive); as for `O=C1C2C3C=CC(C3)C2C(=O)C2C3C=CC(C3)C12` (stereo not drawn), 65% (inactive).
The same measure, in the same setting: the same measure for `CCCCOC(=O)c1cnc[nH]c1=O`: 0% (inactive); for `N#CC(c1ccc(Cl)cc1)c1ccc([N+](=O)[O-])cc1` (stereo not drawn): 2% (inactive).
For the compound `CN(C)C(N)=NC#N`, the growth inhibition is 27% (inactive).
The same measure, in the same setting: the same measure for `CCCCc1c(O)c(N=NC(=O)C[n+]2ccccc2)c2ccccc2c1O`: 2% (inactive).
Regarding `CCOC(=O)C(=O)Nc1nc2c(s1)C(=O)c1ccccc1C2=O`, the growth inhibition is 14% (inactive).
On the same count and under the same terms, the same measure for `COc1ccc(C(=O)Nc2ccccc2[N+](=O)[O-])cc1`: -13% (inactive).
The same measure, in the same setting: as for `COc1ccccc1NC(=O)/C(=C/n1c(=S)sc2ccccc21)C(C)=O`, the figure is 7% (inactive); as for `Cc1ccc(C)c(C(=O)/C=C/C(=O)O)c1`, 32% (inactive).

The same assay, now with this note: S. cerevisiae sgs1 mgt1 strain, at 50.0 µM (retest, dose inferred, filed as 5.0), hits give high values.
As for `CCCCN(CCC(=O)O)c1ccc(/C=C\c2ccnc3ccccc23)cc1`, the growth inhibition is 90% (active).
Turning to `CC1CC(N)=NC1C(=O)NCCC#N` (stereo not drawn), the growth inhibition is 17% (inactive).
As for `O=C(CC1(O)CCCCC1)OC1CCCC1`, the growth inhibition was 0% (inactive).
Same read-out and setting: as for `CN(C)c1nc(-c2ccccc2)cc(-c2ccc(O)cc2)n1`, the figure is 92% (active).
The same measure, in the same setting: as for `Oc1cc(C(c2ccccc2)c2ccccc2)c2ccccc2c1O`, the figure is 1% (inactive).
Same read-out and setting: the same measure for `C(=P(c1ccccc1)(c1ccccc1)c1ccccc1)[P+](c1ccccc1)(c1ccccc1)c1ccccc1`: 99% (active); for `COC(=O)c1ccc(CCc2cc(O)ccc2O)cc1`: 99% (active).
For `CCCCCCCCCCN`, the growth inhibition is 36% (inactive).
Still for that read-out and setting: the same measure for `CC[N-]c1nncs1.CC[N-]c1nncs1.CC[N-]c1nncs1.CC[N-]c1nncs1.[Cl][Rh][Cl]`: 93% (active); for `CC(C)C1=CC23CCC4C(C)(C(=O)O)CCCC4(C)C2CC1CC3C#N` (stereo not drawn): 42% (inactive); for `COc1ccc(/C(Cl)=C(\C=O)c2ccc(Cl)cc2)cc1`: 22% (inactive).
With `CCOC(=O)Cc1csc(/N=C\c2c(O)c3ccccc3oc2=O)n1`, the growth inhibition is 37% (inactive).
In the case of `Cc1cccc(/C=N/NC(=S)Nc2ccccc2)n1`, the growth inhibition was 99% (active).
Consider `Nc1nn2c(C(Br)Br)cc(C(Br)Br)nc2c1[N+](=O)[O-]`, for which the growth inhibition was 100% (active).
In the case of `c1ccc2nc3ccccc3nc2c1`, the growth inhibition is 16% (inactive).
Still for that read-out and setting: as for `O=c1ccc2nc3ccccc3ccc-2c1`, the figure is -64% (inactive).
Consider `C=CCOCC(C)OC(=O)C(C)C` (stereo not drawn), for which the growth inhibition is -63% (inactive).
Same read-out and setting: as for `CCCCCCOC(=O)CCC(=O)OCCCCCC`, the figure is 15% (inactive); as for `CC(=O)C(C(C)=O)C1C=CC=CC=C1`, 90% (active).
Same read-out and setting: the same measure for `CCCOC(=O)CCCC(=O)N(CC)CC`: -9% (inactive); for `CCOC(=O)C(=O)CC1=Nc2ccccc2SC(c2cccc(C)c2)C1` (stereo not drawn): 98% (active).
As to `COc1cc2c(c(-c3cn(C)c4ccccc34)c1OC)OCO2`, the growth inhibition is 59% (inactive).
The same measure, in the same setting: as for `COC(=O)c1c(C)cccc1C1CN=NC12Cc1ccc(C)c(C)c1C2=O` (stereo not drawn), the figure is 56% (inactive).
Still for that read-out and setting: as for `CCCCCCCCCCC(=O)CC(=O)c1c(O)cccc1O`, the figure is 5% (inactive); as for `CCCCCCNC(=S)N/N=C(\C)c1ccccn1`, 99% (active).
The same measure, in the same setting: the same measure for `Oc1ccc(N=Nc2ccc(Cl)cc2)cc1O`: 98% (active); for `CCO/C=C1\N=C(C(O)(c2ccc(Cl)cc2)c2ccc(Cl)cc2)OC1=O`: 1% (inactive); for `Clc1ccc(CN2COc3c(ccc4cccnc34)C2)cc1`: 97% (active).
`Cc1nc(C(N)=S)sc1/C(CC(=O)C(=O)Nc1cccc2ccc(O)cc12)=N\NC(=O)c1ccncc1`: the growth inhibition is 28% (inactive).
On the same count and under the same terms, as for `Nc1ncc(C(=O)c2ccccc2)cc1[N+](=O)[O-]`, the figure is -45% (inactive); as for `O=C1C2C3C=CC(C3)C2C(=O)C2C3C=CC(C3)C12` (stereo not drawn), 99% (active); as for `CCCCOC(=O)c1cnc[nH]c1=O`, 8% (inactive).
Consider `N#CC(c1ccc(Cl)cc1)c1ccc([N+](=O)[O-])cc1` (stereo not drawn), for which the growth inhibition is 84% (active).
On the same count and under the same terms, as for `CN(C)C(N)=NC#N`, the figure is 96% (active).
Same read-out and setting: as for `CCCCc1c(O)c(N=NC(=O)C[n+]2ccccc2)c2ccccc2c1O`, the figure is 27% (inactive); as for `CCOC(=O)C(=O)Nc1nc2c(s1)C(=O)c1ccccc1C2=O`, 99% (active); as for `COc1ccc(C(=O)Nc2ccccc2[N+](=O)[O-])cc1`, -11% (inactive).
Same read-out and setting: the same measure for `COc1ccccc1NC(=O)/C(=C/n1c(=S)sc2ccccc21)C(C)=O`: 20% (inactive); for `Cc1ccc(C)c(C(=O)/C=C/C(=O)O)c1`: 100% (active).
